Structures are written as SMILES. The source made the active and inactive calls.

Experiment [1] deals with Wnt5a (protein binding on small-molecule microarray). Nature of the experiment: small molecules binding Wnt5a protein – biophysical, small-molecule microarray, 635/667 nm fluorescence, primary screen (AID 1142).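 Further: fluorescence read at 667 nm with signal to noise per printed feature.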 The following applies: 635 nm fluorescence, higher = more signal.
The nature of experiment [2]: ATP-based viability of Huh7 replicon cells – cell-based, CellTiter-Glo luminescence, basal, 48 h, cytotoxicity control for HCV replication inhibitor project, primary screen (AID 1143).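 Further: Huh7 hepatoma cells carrying a hepatitis C replication reporter with no stimulus; test concentration not given here.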 The following applies: higher = more signal, called active from +8 up or from −8 down.
A short description of experiment [3]: basal CRE-LacZ reporter activity in PC12 – cell-based, unstimulated, primary screen (AID 1145). Particulars: no forskolin, luminescence, 4.5 h, higher = more signal, called active from +8 up or from −8 down.
Experiment [4] is described as follows: forskolin-driven CRE-LacZ activity in PC12 – cell-based, CRE-LacZ reporter, forskolin-stimulated, primary screen (AID 1146).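 Further: PC12 cells with 6xCRE LacZ reporter stimulated by forskolin 10 µM; beta-galactosidase reporter signal reflecting CREB driven transcription.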 Particulars: luminescence, 4.5 h, higher = more signal, called active from +8 up or from −8 down.
Experiment [5] deals with Streptavidin (Streptomyces avidinii) (UniProt P22629). Nature of the experiment: compounds binding control protein streptavidin – biophysical, small-molecule microarray, 635/667 nm fluorescence, artefact control for SMM compound annotation, primary screen (AID 1147).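 Further: signal reflects streptavidin binding to arrayed compounds as a control protein.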 Particulars: higher = more signal.
Sequence of Streptavidin (Streptomyces avidinii) (P22629 whole entry, looked up): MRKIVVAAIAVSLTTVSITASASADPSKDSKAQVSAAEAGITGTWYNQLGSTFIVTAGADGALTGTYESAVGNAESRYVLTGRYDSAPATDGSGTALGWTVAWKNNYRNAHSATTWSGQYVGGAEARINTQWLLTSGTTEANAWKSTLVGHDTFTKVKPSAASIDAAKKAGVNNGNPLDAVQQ
Experiment [6] is described as follows: probe aInhba binding on compound microarray – biochemical, small-molecule microarray, 635/667 nm fluorescence, primary screen (AID 1148).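 Further: score merges 667nm spot fluorescence with signal-to-noise for antibody binding to printed compounds.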 Particulars: higher = more signal.
Experiment [7] addresses Torsin-1A (Homo sapiens) (UniProt O14656). As to the kind of experiment: TOR1A wild-type binding on microarray – cell lysate, small-molecule microarray, lysate, 635/667 nm, primary screen (AID 1149). Particulars: COS7 hTOR1A-WT lysate, 635 nm fluorescence, higher = more signal.
Experiment [8] has the same target. Nature of the experiment: torsin A mutant lysate binding on microarrays – cell lysate, small-molecule microarray, COS7 lysate, 635/667 nm fluorescence, primary screen (AID 1150).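 Further: score pools 667 nm emission and signal to noise measuring lysate protein binding.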 Particulars: COS7 hTOR1A mutant lysate, 635 nm fluorescence, higher = more signal.
Experiment [9] relates to Sonic hedgehog protein (Shh). As to the kind of experiment: Sonic hedgehog microarray binding compounds – biochemical, small-molecule microarray, 635/667 nm fluorescence, primary screen (AID 1151).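 Further: Shh protein binding to compounds spotted on small-molecule microarray slides; score combines spot fluorescence intensity with signal-to-noise across triplicate slides.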 Particulars: 635 nm fluorescence, higher = more signal.
The nature of experiment [10]: optical density shifts of acrAB sulA E. coli – strain DRC41, OD650, 48 h, E. coli filamentation inducer project, primary screen (AID 1152).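 Further: E. coli MC1000 strain DRC41 lacking acrAB efflux pump and sulA.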 Particulars: higher = more signal, called active from +8 up or from −8 down.
The nature of experiment [11]: probe aLefty1 binding on compound microarray – biochemical, small-molecule microarray, 635/667 nm fluorescence, primary screen (AID 1153).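 Further: score merges spot fluorescence with signal-to-noise ratio from the scanned slide images.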 Particulars: higher = more signal.
A short description of experiment [12]: plasmodial surface anion channel blockers, osmotic lysis – cell-based, P. falciparum Indochina, OD700, 1 h, primary screen (AID 1154). Particulars: P. falciparum Indochina infected RBC osmotic lysis, higher = more signal, called active from +8 up or from −8 down.
A short description of experiment [13]: plasmodial surface anion channel blockers, osmotic lysis – cell-based, P. falciparum Indochina, OD700, 2 h, primary screen (AID 1155).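 Further: lysis reports solute entry through the parasite surface anion channel PSAC.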 Particulars: P. falciparum Indochina infected erythrocytes, higher = more signal, called active from +8 up or from −8 down.
Experiment [14] can be described thus: changes in parasitized red cell lysis, either direction – P. falciparum Indochina, OD700, 3 h, PSAC antagonist project, primary screen (AID 1156). The following applies: P. falciparum-infected erythrocytes, osmotic lysis, higher = more signal, called active from +8 up or from −8 down.
A short description of experiment [15]: plasmodial surface anion channel blockers, osmotic lysis – cell-based, P. falciparum Indochina, OD700, 18 h, primary screen (AID 1157). Particulars: P. falciparum Indochina infected erythrocytes, osmotic lysis OD700, 18 h; higher = more signal, called active from +8 up or from −8 down.
Experiment [16] is described as follows: S6 kinase pathway phospho-S6 level changes – cell-based, A549, cytoblot, luminescence, serum-stimulated, primary screen (AID 1158).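 Further: serum-stimulated A549 lung adenocarcinoma cells; signal is phosphorylated S6 detected by cytoblot immunostaining with HRP secondary.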 The following applies: 5 h, higher = more signal.
Experiment [17] deals with NADPH oxidase 2 (Homo sapiens) (UniProt P04839). As to the kind of experiment: compounds shifting NOX2 Amplex Red fluorescence – cell-based, HEK293-NOX2, PMA-stimulated, NOX inhibitor project, primary screen (AID 1159). Further: test concentration not given here. Particulars: 45 min, higher = more signal, called active from +8 up or from −8 down.
Sequence of NADPH oxidase 2 (Homo sapiens) (P04839 whole entry, looked up): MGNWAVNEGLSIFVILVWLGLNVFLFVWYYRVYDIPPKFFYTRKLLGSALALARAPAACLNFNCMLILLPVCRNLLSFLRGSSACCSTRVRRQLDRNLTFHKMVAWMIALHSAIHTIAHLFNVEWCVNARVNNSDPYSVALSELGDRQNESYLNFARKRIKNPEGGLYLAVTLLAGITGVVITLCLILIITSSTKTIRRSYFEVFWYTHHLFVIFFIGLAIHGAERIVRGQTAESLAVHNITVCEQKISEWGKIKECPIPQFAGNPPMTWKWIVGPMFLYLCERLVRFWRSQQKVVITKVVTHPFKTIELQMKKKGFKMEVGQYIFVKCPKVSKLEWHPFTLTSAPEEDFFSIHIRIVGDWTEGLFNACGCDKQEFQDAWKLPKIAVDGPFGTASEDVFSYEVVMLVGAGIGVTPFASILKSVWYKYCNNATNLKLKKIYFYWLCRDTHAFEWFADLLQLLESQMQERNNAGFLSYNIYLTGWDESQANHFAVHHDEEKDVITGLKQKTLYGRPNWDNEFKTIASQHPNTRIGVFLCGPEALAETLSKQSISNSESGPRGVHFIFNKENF
Experiment [18] concerns the target NADPH oxidase 4 (Homo sapiens) (UniProt Q9NPH5). Nature of the experiment: compounds shifting NOX4 Amplex Red fluorescence – cell-based, HEK293-NOX4, tetracycline-induced, NOX inhibitor project, primary screen (AID 1160). The following applies: HEK293-NOX4, Amplex Red H2O2 fluorescence, 45 min; higher = more signal, called active from +8 up or from −8 down.
Experiment [19] has as its target NADPH oxidase 5 (Homo sapiens) (UniProt Q96PH1). Nature of the experiment: compounds shifting NOX5 Amplex Red fluorescence – cell-based, HEK293-NOX5, NOX inhibitor project, primary screen (AID 1161). Particulars: HEK293-NOX5, ionomycin, 45 min, higher = more signal.

Sequence of NADPH oxidase 5 (Homo sapiens) (Q96PH1 whole entry, looked up): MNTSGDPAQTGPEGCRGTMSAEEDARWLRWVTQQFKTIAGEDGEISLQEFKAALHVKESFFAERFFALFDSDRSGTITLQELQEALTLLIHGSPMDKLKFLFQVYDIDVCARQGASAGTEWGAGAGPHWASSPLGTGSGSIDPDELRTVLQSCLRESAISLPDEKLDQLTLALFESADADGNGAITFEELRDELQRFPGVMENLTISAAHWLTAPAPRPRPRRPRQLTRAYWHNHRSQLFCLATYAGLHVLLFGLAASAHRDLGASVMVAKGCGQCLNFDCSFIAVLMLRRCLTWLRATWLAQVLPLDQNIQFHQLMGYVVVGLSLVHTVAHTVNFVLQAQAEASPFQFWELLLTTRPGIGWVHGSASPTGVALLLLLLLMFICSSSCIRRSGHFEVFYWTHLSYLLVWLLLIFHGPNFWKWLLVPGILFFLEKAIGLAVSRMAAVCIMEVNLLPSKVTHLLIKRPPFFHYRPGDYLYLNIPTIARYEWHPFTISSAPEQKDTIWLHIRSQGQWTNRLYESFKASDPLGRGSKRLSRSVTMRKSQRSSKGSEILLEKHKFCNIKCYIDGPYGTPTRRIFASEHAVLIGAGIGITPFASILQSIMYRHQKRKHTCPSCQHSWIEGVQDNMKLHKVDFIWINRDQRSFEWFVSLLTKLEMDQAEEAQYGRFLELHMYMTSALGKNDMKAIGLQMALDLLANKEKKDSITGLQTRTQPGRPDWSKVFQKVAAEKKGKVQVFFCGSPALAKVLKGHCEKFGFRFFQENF
Sequence of Torsin-1A (Homo sapiens) (O14656 whole entry, looked up): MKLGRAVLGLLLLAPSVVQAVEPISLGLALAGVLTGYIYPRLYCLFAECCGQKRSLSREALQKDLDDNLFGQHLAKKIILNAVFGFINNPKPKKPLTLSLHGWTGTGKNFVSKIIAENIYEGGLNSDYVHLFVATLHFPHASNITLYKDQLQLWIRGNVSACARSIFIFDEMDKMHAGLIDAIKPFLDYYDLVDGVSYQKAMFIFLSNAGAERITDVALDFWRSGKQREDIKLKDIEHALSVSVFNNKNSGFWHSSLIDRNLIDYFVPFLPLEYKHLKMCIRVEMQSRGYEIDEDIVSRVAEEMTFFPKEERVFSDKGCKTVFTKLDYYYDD
Sequence of NADPH oxidase 4 (Homo sapiens) (Q9NPH5 whole entry, looked up): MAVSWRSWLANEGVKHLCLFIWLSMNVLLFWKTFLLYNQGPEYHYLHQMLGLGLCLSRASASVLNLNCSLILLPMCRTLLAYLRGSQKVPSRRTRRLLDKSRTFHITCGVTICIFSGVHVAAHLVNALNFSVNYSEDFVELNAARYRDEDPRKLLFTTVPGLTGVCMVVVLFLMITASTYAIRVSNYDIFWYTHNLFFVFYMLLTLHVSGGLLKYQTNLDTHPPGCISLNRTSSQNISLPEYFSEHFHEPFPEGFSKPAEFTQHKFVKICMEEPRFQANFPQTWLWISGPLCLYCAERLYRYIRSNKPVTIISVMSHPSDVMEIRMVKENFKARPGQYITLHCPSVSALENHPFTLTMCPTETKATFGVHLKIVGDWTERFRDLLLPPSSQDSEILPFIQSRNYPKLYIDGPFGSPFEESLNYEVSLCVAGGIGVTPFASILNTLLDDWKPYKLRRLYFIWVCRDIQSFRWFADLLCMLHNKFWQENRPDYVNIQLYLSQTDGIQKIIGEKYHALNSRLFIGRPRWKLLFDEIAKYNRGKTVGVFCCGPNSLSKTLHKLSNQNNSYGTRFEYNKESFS

With `CC(C)CN1C(=O)[C@@]2(Cc3ccccc31)c1ccccc1C(=O)N(C1CCCCC1)[C@H]2c1ccc(CO)cc1`, the composite z-score in experiment [1] is -0.194; in experiment [5] it was -1.12; in experiment [6], -0.208; in the experiment with Torsin-1A (Homo sapiens) [7], -0.475; with Torsin-1A (Homo sapiens) [8] it was -0.488; in [9] it was -0.264. The compound also returned a composite z-score in [11] of -0.101. In addition, the z-score was -2.02 (inactive) in [2]; -0.152 (inactive) in experiment [3]; -0.876 (inactive) in experiment [4]; 1.83 (inactive) in [10]; 0.838 (inactive) in [12]; -0.528 (inactive) in experiment [13]. In addition, the z-score is -0.0544 (inactive) in experiment [14]; -1.24 (inactive) in experiment [15]; 2.22 in experiment [16]; -0.236 (inactive) in [17]; -1.31 (inactive) in [18]; 0.441 in experiment [19].

For `CSCC[C@@H]1NC(=O)CC=C[C@@H](C)COC(=O)[C@H](CCSC)NC(=O)CC=C[C@@H](C)COC1=O`, the composite z-score in [1] is 0.119; in [5], -0.563; in experiment [6] it was -0.146; in the experiment with Torsin-1A (Homo sapiens) [7], 0.138; in the experiment with Torsin-1A (Homo sapiens) [8] it was 0.291; in experiment [9] it was 0.493. Further, the composite z-score in experiment [11] is -0.0559. The z-score in experiment [2] was -3.38 (inactive); in [3], -0.389 (inactive); in [4], -0.837 (inactive); in [10], -0.77 (inactive); in experiment [12] it was -0.138 (inactive); in experiment [13] it was -0.774 (inactive). The z-score is -1.73 (inactive) in experiment [14]; -1.85 (inactive) in experiment [15]; 0.214 in [16]; -1.26 (inactive) in experiment [17]; 0.731 (inactive) in experiment [18]; 1.5 in experiment [19].

`C[N+](C)(C)CCCCNC(=O)[C@@H]1C[C@@H]2C(=O)N3CCC[C@H]3C(=O)N2[C@@H]1c1cccc(OCCO)c1`: the composite z-score in experiment [1] was 0.256; in experiment [5], -0.315; in [6], -0.128; with Torsin-1A (Homo sapiens) [7], 0.725; with Torsin-1A (Homo sapiens) [8], 1.03; in experiment [9] it was 1.84. In experiment [11], the composite z-score is 0.14. Moreover, the z-score in experiment [2] was -3.3 (inactive); in experiment [3], -0.671 (inactive); in [4] it was -1.62 (inactive); in experiment [10], 1.25 (inactive); in experiment [12], 2.9 (inactive); in experiment [13], -0.732 (inactive). Besides, the z-score in experiment [14] is -2.56 (inactive); in experiment [15], -2.13 (inactive); in [16], 0.326; in experiment [17], -1.42 (inactive); in experiment [18], -0.183 (inactive); in experiment [19], -0.87.

Consider `CC(C)CNC(=O)[C@@]1(C)c2ccccc2C(=O)N(Cc2ccc(OC(F)(F)F)cc2)[C@H]1c1ccc(CO)cc1`, for which the composite z-score in experiment [1] was 0.12; in experiment [5], -1.12; in experiment [6], -0.128; with Torsin-1A (Homo sapiens) [7], -0.0233; with Torsin-1A (Homo sapiens) [8] it was 0.316; in [9], -0.406. Further, the composite z-score in experiment [11] is 0.152. The z-score was -1.65 (inactive) in experiment [2]; 0.0279 (inactive) in [3]; -0.569 (inactive) in experiment [4]; 1.28 (inactive) in experiment [10]; 2.97 (inactive) in experiment [12]; 0.251 (inactive) in experiment [13]. In addition, the z-score is 1.09 (inactive) in [14]; -0.0139 (inactive) in experiment [15]; 0.181 in experiment [16]; -0.201 (inactive) in [17]; 0.775 (inactive) in experiment [18]; 1.01 in [19].

For `C=CCC1=C[C@H]2[C@H]([C@@H]3C=C[C@]2(CC=C)C(=O)[C@]32CO2)[C@@]2(CO2)C1=O`, the composite z-score in experiment [1] was 0.123; in experiment [5], 0.843; in [6], -0.0021; with Torsin-1A (Homo sapiens) [7], 0.919; in the experiment with Torsin-1A (Homo sapiens) [8], -0.0031; in experiment [9], 2.11. The composite z-score in experiment [11] came out at 0.736. The z-score is -3.26 (inactive) in [2]; 2.21 (inactive) in experiment [3]; 1.62 (inactive) in experiment [4]; 2.45 (inactive) in experiment [10]; 0.348 (inactive) in [12]; -0.877 (inactive) in [13]. Also, the z-score in experiment [14] was 1.16 (inactive); in experiment [15], -1.87 (inactive); in [16] it was 0.76; in experiment [17], -0.0349 (inactive); in experiment [18], 0.0495 (inactive); in experiment [19] it was -0.972.

For the compound `CC(=O)NCCCC[C@@H]1NC(=O)[C@@H]2C[C@H](C(=O)NCCCCCCN(C)C)[C@H](c3ccc(O)cc3)N2C1=O`, the composite z-score in experiment [1] was 0.336; in [5], 1.24; in experiment [6] it was 0.982; in the experiment with Torsin-1A (Homo sapiens) [7] it was 1.49; in the experiment with Torsin-1A (Homo sapiens) [8], 1.52; in experiment [9], 1.43. Moreover, the composite z-score in experiment [11] was -0.0619. Further, the z-score in experiment [2] is -0.849 (inactive); in experiment [3], 0.0043 (inactive); in experiment [4], -1.19 (inactive); in experiment [10] it was 1.03 (inactive); in [12], 1.19 (inactive); in experiment [13], -1.12 (inactive). The z-score in experiment [14] was -2.63 (inactive); in experiment [15], -2.32 (inactive); in [16], -0.0253; in [17], -0.498 (inactive); in experiment [18], -1.45 (inactive); in [19], 0.253.

With `NC(=O)NCC#Cc1ccc2c(c1)[C@]1(C(=O)N2)[C@H](C(=O)N2CCCCCCC2)[C@H]2C(=O)O[C@H](c3ccccc3)[C@H](c3ccccc3)N2[C@@H]1c1ccccc1OCCO`, the composite z-score in [1] was found to be 1.58; in experiment [5], 3.38; in experiment [6], 2.01; with Torsin-1A (Homo sapiens) [7] it was 1.73; in the experiment with Torsin-1A (Homo sapiens) [8], 1.53; in experiment [9], 0.81. Further, the composite z-score in experiment [11] worked out at 2.79. The z-score was -0.481 (inactive) in [2]; -0.348 (inactive) in [3]; -1.18 (inactive) in [4]; 1.43 (inactive) in [10]; 0.833 (inactive) in experiment [12]; 0.483 (inactive) in experiment [13]. Also, the z-score is 1.8 (inactive) in experiment [14]; 0.148 (inactive) in experiment [15]; 0.421 in [16]; 2 (inactive) in experiment [17]; 1.36 (inactive) in experiment [18]; 0.881 in [19].

(Values after PubChem BioAssay.)
